# Laboratory results from PubChem BioAssay.
# Values without a mark were called inactive. For some assays here: Measured potencies and affinities stand elsewhere. Active and inactive are the calls of the source. Unless noted, no rule for the calls is given here.
# Columns and labels:
# [1] = antimalarial activity against Dd2 strain (AID 2302;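 active = growth inhibition above 50% at the single 2 µM test dose, taken to imply half-maximal potency below 2 µM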;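 also: 0% = DMSO untreated growth and 100% = chloroquine plus artemisinin killed control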); conditions: P. falciparum Dd2 in RBCs, LDH growth readout, 72 h; at 2 µM; stronger effect = higher value
# [2] = human hepatoma cell viability loss – ATP luminescence, cytotoxicity control for P. falciparum antimalarial project, primary screen (AID 2303;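 active = inhibition above 50%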;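 also: 0% = DMSO wells and 100% = digitonin-killed cells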); conditions: HepG2 viability, 24-48 h, at 10 µM, stronger effect = higher value
# [3] = biological target: L-lactate dehydrogenase (Plasmodium falciparum (isolate CDC / Honduras)) (UniProt Q27743); experiment: PfLDH activity inhibition – cell lysate, 3D7 strain, counter-screen for P. falciparum growth inhibition project (AID 2304);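 also: 0% = vehicle and 100% = reference inhibitor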; conditions: P. falciparum 3D7 crude extract, LDH APAD/NBT absorbance; at 2 µM; stronger effect = higher value
# L-lactate dehydrogenase (Plasmodium falciparum (isolate CDC / Honduras)), sequence (Q27743 whole entry, looked up): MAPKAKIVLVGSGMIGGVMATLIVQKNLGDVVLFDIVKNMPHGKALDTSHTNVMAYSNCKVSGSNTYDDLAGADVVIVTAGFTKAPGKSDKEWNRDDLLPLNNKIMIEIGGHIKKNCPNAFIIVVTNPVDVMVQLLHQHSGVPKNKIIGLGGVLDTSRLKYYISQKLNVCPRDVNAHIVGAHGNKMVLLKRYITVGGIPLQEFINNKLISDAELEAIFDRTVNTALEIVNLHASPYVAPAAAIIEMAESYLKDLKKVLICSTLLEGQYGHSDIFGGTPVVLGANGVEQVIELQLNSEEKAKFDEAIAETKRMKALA
# [4] = inhibition of 3D7 malaria parasite growth – strain 3D7 (AID 2306);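 also: 0% = DMSO wells and 100% = chloroquine plus artemisinin control wells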; conditions: P. falciparum 3D7 erythrocytic growth, LDH absorbance, 72 h; at 2 µM; stronger effect = higher value
# [5] = biological target: Calcium-dependent protein kinase 1 (Plasmodium falciparum (isolate 3D7)) (UniProt P62344); experiment: PfCDPK1 kinase inhibitors, biochemical, TCAMS library (AID 1159585; cut-off not given, nearly all actives have IC50 up to about 0.98 µM;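 also: inhibitors leave more ATP so luminescence rises with inhibition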); conditions: recombinant PfCDPK1, Kinase-Glo ATP depletion luminescence
# Calcium-dependent protein kinase 1 (Plasmodium falciparum (isolate 3D7)), sequence (P62344 whole entry, looked up): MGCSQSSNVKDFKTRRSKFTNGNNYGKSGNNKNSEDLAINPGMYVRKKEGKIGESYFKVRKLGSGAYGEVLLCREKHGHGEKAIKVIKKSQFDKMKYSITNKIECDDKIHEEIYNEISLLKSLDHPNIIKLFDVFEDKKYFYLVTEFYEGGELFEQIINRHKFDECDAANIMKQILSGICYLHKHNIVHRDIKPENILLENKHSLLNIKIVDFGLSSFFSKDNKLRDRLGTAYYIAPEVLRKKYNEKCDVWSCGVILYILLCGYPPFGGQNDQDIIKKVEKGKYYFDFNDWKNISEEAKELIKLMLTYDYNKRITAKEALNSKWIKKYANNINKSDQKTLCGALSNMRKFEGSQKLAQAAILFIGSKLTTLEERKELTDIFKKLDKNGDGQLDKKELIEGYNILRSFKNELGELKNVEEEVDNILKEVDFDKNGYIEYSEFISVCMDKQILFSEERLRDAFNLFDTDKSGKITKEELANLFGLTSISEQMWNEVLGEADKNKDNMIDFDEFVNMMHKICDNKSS
# [6] = biological target: Plasmodium falciparum protein kinase 6 (PK6, PF3D7_1337100) (UniProt Q8IDW1); experiment: PfPK6 kinase inhibitors, biochemical, TCAMS library (AID 1159586); conditions: recombinant PfPK6, Kinase-Glo ATP depletion luminescence
# Plasmodium falciparum protein kinase 6 (PK6, PF3D7_1337100), sequence (Q8IDW1 1-305): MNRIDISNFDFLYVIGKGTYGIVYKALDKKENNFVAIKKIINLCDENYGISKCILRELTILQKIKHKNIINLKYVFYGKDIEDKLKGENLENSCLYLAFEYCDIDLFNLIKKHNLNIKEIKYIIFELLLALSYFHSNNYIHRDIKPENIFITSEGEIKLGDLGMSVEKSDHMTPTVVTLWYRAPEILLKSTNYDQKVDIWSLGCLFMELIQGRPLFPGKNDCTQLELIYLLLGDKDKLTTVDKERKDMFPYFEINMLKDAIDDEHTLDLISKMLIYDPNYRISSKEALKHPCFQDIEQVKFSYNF
# [7] = biological target: Protein kinase 7 (PK7), Plasmodium falciparum 3D7 (PF3D7_0213400) (UniProt Q7YTF7); experiment: inhibition of Plasmodium PK7 catalytic activity – biochemical, TCAMS antimalarial set, Kinase-Glo luminescence (AID 1159587); conditions: recombinant PfPK7, Kinase-Glo ATP depletion luminescence
# Protein kinase 7 (PK7), Plasmodium falciparum 3D7 (PF3D7_0213400), sequence (Q7YTF7 1-343): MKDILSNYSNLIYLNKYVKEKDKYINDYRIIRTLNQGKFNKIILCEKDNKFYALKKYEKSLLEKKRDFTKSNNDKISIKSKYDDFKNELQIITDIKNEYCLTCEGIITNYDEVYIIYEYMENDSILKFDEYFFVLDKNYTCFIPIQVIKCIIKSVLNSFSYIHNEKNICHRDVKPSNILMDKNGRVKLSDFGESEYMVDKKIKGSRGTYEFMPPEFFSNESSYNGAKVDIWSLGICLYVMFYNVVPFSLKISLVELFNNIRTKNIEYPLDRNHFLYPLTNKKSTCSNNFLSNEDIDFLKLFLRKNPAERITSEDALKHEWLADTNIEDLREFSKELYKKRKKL
# [8] = biological target: Calcium-dependent protein kinase 4 (Plasmodium falciparum (isolate 3D7)) (UniProt Q8IBS5); experiment: PfCDPK4 kinase inhibitors, biochemical, TCAMS library (AID 1159588; cut-off not given, nearly all actives have IC50 up to about 0.91 µM); conditions: recombinant PfCDPK4, Kinase-Glo ATP depletion luminescence
# Calcium-dependent protein kinase 4 (Plasmodium falciparum (isolate 3D7)), sequence (Q8IBS5 whole entry, looked up): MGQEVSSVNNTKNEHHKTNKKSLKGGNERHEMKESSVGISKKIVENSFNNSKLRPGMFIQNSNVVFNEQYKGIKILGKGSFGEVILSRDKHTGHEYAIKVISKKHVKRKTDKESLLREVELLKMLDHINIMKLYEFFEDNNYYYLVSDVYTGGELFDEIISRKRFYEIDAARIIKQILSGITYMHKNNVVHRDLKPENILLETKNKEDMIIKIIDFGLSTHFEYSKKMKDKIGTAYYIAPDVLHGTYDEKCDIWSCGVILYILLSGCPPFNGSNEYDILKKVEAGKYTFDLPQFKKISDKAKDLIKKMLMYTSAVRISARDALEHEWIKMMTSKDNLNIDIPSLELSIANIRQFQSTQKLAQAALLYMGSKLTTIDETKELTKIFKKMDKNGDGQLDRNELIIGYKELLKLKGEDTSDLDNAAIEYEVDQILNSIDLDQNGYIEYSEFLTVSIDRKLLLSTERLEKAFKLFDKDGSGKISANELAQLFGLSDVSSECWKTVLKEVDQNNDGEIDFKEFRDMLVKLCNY
Compound,growth inhibition [1],inhibition [2],inhibition [3] [%],growth inhibition [4],outcome [5],outcome [6],outcome [7],outcome [8]
O=C(Nc1ccc(OC2CCN(Cc3ccc(F)cc3)C2)c(Cl)c1)c1ccccc1 (stereo not given),86% (active),11%,0,91% (active),inactive,inactive,inactive,inactive
CCc1c(CCNCCc2cccc(CCNCCc3ccc(OC)c(OC)c3CC)c2)ccc(OC)c1OC,67% (active),100% (active),-6,81% (active),inactive,inactive,inactive,inactive
Cc1cccc2[nH]c(-c3cccc(-c4ccc(NC(=O)CN5CCN(C)CC5)cc4)c3)nc12,99% (active),45%,-8,101% (active),inactive,inactive,inactive,inactive
Cc1c(Cc2ccccc2)c(=O)oc2c(C)c3c(cc12)CN(CC(C)c1ccccc1)CO3 (stereo not given),98% (active),1%,-1,98% (active),inactive,inactive,inactive,inactive
O=C(CN1CCN(S(=O)(=O)C=Cc2ccccc2)CC1)Nc1cc(C(F)(F)F)ccc1Cl,63% (active),23%,5,96% (active),inactive,inactive,inactive,inactive
Cc1[nH]cnc1CSCCNC(=NCCCCCCCCN=C(NC#N)NCCSCc1nc[nH]c1C)NC#N,48%,1%,0,81% (active),inactive,inactive,inactive,inactive
N=c1n(Cc2ccccc2)c2ccccc2n1CC(O)c1ccc(Cl)cc1 (stereo not given),75% (active),26%,-1,96% (active),inactive,inactive,inactive,inactive
Fc1ccc2nc(-c3cccc(-c4cccc(CN5CCN(c6ccncc6)CC5)c4)c3)[nH]c2c1,99% (active),71% (active),1,102% (active),inactive,inactive,inactive,inactive
COc1ccccc1-c1ccc2nnc(SCC(=O)Nc3ccc4c(c3)OCCO4)n2n1,5%,9%,-7,99% (active),inactive,inactive,inactive,inactive
CN(C)CCn1cc(C(=O)c2cc(Cl)ccc2O)cc1-c1nc2ccccc2c(=O)[nH]1,87% (active),16%,-3,99% (active),inactive,inactive,inactive,inactive
Cn1ccnc1CNC(=O)c1ccc(-c2cccc(-c3nc4ccc(F)cc4[nH]3)c2)cc1,8%,8%,7,96% (active),inactive,inactive,inactive,inactive
COc1ccc(C2C(C(=O)Nc3cc(C)ccc3OC)c3ccccc3C(=O)N2C)cc1 (stereo not given),3%,3%,1,86% (active),inactive,inactive,inactive,inactive
NC1=NC2(CCCCC2)N(OCCCOc2cccc3ccccc23)C(N)=N1,96% (active),67% (active),-2,95% (active),inactive,inactive,inactive,inactive
CN1CCN(Cc2ccc(-c3cccc(-c4nc5ccccc5[nH]4)c3)cc2)CC1,6%,21%,3,93% (active),inactive,inactive,inactive,inactive
COc1ccccc1CNC(=O)C(=O)Nc1c(-c2ccccc2)[nH]c2ccccc12,91% (active),0%,-2,99% (active),inactive,inactive,inactive,inactive
O=C(Nc1cccc(CN2CCCN(Cc3ccc(O)cc3)CC2)c1)c1ccc(-c2ccccc2)cc1,93% (active),33%,-8,100% (active),inactive,inactive,inactive,inactive
c1cncc(CCNCc2ccc(-c3cccc(-c4nc5ccccc5[nH]4)c3)cc2)c1,99% (active),39%,-2,102% (active),inactive,inactive,inactive,inactive
CN1CCCc2ccc(NC(=O)c3cc(-c4ccc(Cl)cc4)cs3)cc2C1,40%,35%,-2,94% (active),inactive,inactive,inactive,inactive
O=C(C1CCCCC1)N1CCOC(CCN2CCC(c3ccccc3)CC2)(c2ccc(Cl)c(Cl)c2)C1 (stereo not given),86% (active),6%,6,92% (active),inactive,inactive,inactive,inactive
Cc1ccc(F)c(C(=O)Nc2cccc(-c3nn4ccccc4c3-c3ccnc(Nc4cccc(F)c4)n3)c2)c1F,60% (active),35%,6,98% (active),inactive,inactive,inactive,inactive

Compound,growth inhibition [1],inhibition [2],inhibition [3] [%],growth inhibition [4],outcome [5],outcome [6],outcome [7],outcome [8]
CCNc1cc(C(=O)N[C@@H](Cc2ccccc2)[C@H](O)CNC2CCCCC2)cc(N2CCCCS2(=O)=O)c1,98% (active),11%,-4,99% (active),inactive,inactive,inactive,inactive
O=C(COc1ccc(F)cc1)NC1CCN(c2ccnc3cc(Cl)ccc23)C1 (stereo not given),100% (active),24%,-1,102% (active),inactive,inactive,inactive,inactive
COc1cc(F)c2nccc([C@@H](O)CN3CCC(NCc4ccc5c(n4)NC(=O)CS5)CC3)c2c1,25%,23%,-4,103% (active),inactive,inactive,inactive,inactive
COc1ccc(NC(=O)[C@H](Cc2ccccc2)Nc2cc(C)nc(Nc3ccccc3)n2)cc1,92% (active),0%,2,101% (active),inactive,inactive,inactive,inactive
CC(=O)Nc1ccc(C(=O)Nc2cccc(-c3csc(-c4nc5ccccc5[nH]4)c3)c2)cn1,97% (active),6%,-3,101% (active),inactive,inactive,inactive,inactive
N#Cc1ccc(Cn2ccc3c4c(N)nc(N)nc4ccc32)cc1,95% (active),64% (active),0,92% (active),inactive,inactive,inactive,inactive
CCNc1cc(C(=O)N[C@@H](Cc2ccccc2)[C@H](O)CNC2(CCC(C)C)CC2)cc(N2CCCCS2(=O)=O)c1,52% (active),6%,2,90% (active),inactive,inactive,inactive,inactive
c1ccc(-c2cc(NCCCCNc3cc(-c4ccccc4)nc4ccccc34)c3ccccc3n2)cc1,97% (active),70% (active),0,102% (active),inactive,inactive,inactive,inactive
COc1ccc2nccc([C@@H](O)CN3CCC(NCc4cc5sccc5nc4C(F)(F)F)CC3)c2c1,67% (active),22%,4,89% (active),inactive,inactive,inactive,inactive
O=C(NC1CCN(CCC[C@]2(c3ccc(Cl)c(Cl)c3)CCCN(C(=O)c3ccccc3)C2)CC1)c1ccc(Cl)cc1,4%,56% (active),-1,95% (active),inactive,inactive,inactive,inactive
COc1c(C2CCN(CCCCNC(=O)c3ccc(NC(=O)c4ccc(C#N)cc4)cc3)CC2)ccc2c1CCCC2,100% (active),81% (active),1,97% (active),inactive,inactive,inactive,inactive
Cn1cc(CN2CCCC(COC(c3ccc(F)cc3)c3ccc(F)cc3)C2)cn1 (stereo not given),100% (active),15%,4,98% (active),inactive,inactive,inactive,inactive
N#Cc1ccc(NC(=O)Nc2ccc(OC(F)(F)F)cc2)cc1,91% (active),43%,0,98% (active),inactive,inactive,inactive,inactive
CN(C(=O)Nc1ccc(F)cc1)C1CCN(CCCCCNC(=O)/C=C/c2ccc(Cl)c(Cl)c2)CC1,-3%,38%,-5,89% (active),inactive,inactive,inactive,inactive
CCCCNC(=O)[C@H](Cc1ccccc1)NC(=O)c1ccc(O)c(-c2ccc(Cl)c(Cl)c2)c1,97% (active),-8%,3,98% (active),inactive,inactive,inactive,inactive
CCC1CN2CCc3c([nH]c4ccc(OC)cc34)[C@@H]2C[C@@H]1CC1NCCc2cc(OC)c(OC)cc21 (stereo not given in full),21%,17%,-2,100% (active),inactive,inactive,inactive,inactive
CN(C)CCCOc1ccc(CN2CC[C@H](NC(=O)c3ccc(Cl)c(Cl)c3)C2)c2ccccc12,97% (active),81% (active),0,101% (active),inactive,inactive,inactive,inactive
CCCN1CCc2c(sc3nc(SCC(=O)Nc4ccc(C)cc4)n(-c4ccc(C)cc4)c(=O)c23)C1,71% (active),0%,-5,92% (active),inactive,inactive,inactive,inactive
CC(=O)Nc1cccc(CN(Cc2ccc(-c3ccc(CNCc4cccnc4)cn3)cc2)C(=O)Cc2cccnc2)c1,65% (active),-3%,-10,97% (active),inactive,inactive,inactive,inactive
COc1ccc(C2CCN(CCCCNC(=O)c3ccc(NC(=O)c4ccc(Cl)cc4)cc3)C2)c(OC)c1 (stereo not given),-1%,18%,2,84% (active),inactive,inactive,inactive,inactive
